# Assay outcomes deposited in PubChem by National Center for Advancing Translational Sciences (NCATS).
# PMP22 txn prim: modulates PMP22 transcription in S16 Schwann cells; hit rate 2% among 43,000; Potency, µM (highest dose often 57.5 µM), inactives show at the highest dose activity change, negative = inhibition, actives largely listed as inhibitors; S16 Pmp22-F2sN Schwann cells, FLuc/NLuc coincidence luminescence, 24 h; active means clear falling dose curves in both reporters; inconclusive means both reporters move, but less clearly or upward; inactive means either reporter flat; the % is the NLuc reporter signal
#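 S16(c9) Schwann cells with FLuc/NLuc coincidence reporter in the Pmp22 3' UTR; compounds pin-transferred, 24 h at 37C. Dual-luciferase read: FLuc first, then NLuc after Stop&Glo, each 10 min at room temperature.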
# S16 viability: cytotoxicity in S16 Pmp22-F2sN Schwann cells; S16 Pmp22-F2sN Schwann cells (luciferase reporters placed in the Pmp22 gene) viability, CellTiter-Glo, 24 h; Potency, µM (series often up to 57.5 µM), for the others: top-dose activity change, negative = cytotoxicity, most hits filed as cytotoxic; hit rate 0.48% among 43,000; further: nearly all actives have a fitted effect of over 65% in size
#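 S16 Schwann cells carrying the Pmp22-F2sN reporter, seeded in 1536-well format, were exposed to library compounds for 24 h at 37C. Viability was read as CellTiter-Glo luminescence after 15 min at room temperature.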
# OvCa metastasis: inhibitors of ovarian cancer cell adhesion and invasion in omental model. SKOV3ip1-GFP adhesion/invasion on 3D omental model, fluorescence. Potency, µM (highest dose often 45.8 µM), for inactives: at the highest dose activity change, negative = inhibition, hits mostly inhibitors. hit rate 0.1% among 46,000. AID 1963576;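 further: plate controls were DMSO wells for no effect and tomatine positive control wells for full effect; nearly all actives have a fitted effect of over 65% in size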
#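 Adhesion/invasion was scored as fixed GFP-labeled SKOV3ip1 cell counts (488/509 nm), normalized to DMSO and tomatine controls. Cancer cells in serum-free medium, with four compound doses (0.36-46 umol/L), sat 2 hr at RT then 16 hr at 37 C on a 48 hr fibroblast/mesothelial/ECM culture.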
# mTORC1 inh: reduces mTORC1 signaling in Tsc2 and p53 null MEF cells. Tsc2-/- p53-/- MEF, phospho-rpS6 immunofluorescence/PI, 24 h. Potency, µM (top dose mostly 38.3 µM), for inactives: top-dose activity change, negative = inhibition, actives largely listed as inhibitors. hit rate 0.78% among 44,000. AID 493208;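 further: plate controls were DMSO for no effect and rapamycin for full effect; nearly all actives have a fitted effect of over 50% in size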
#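 Tsc2-/-, p53-/- MEFs (empty-vector stable line) in DMEM + 10% FBS were treated with compounds 24 h at 37 degree Celsius, fixed, and immunostained for phospho-rpS6 (Alexa-488) with propidium iodide counterstain. Laser-scanning cytometry gave % positive cells, normalized against 7.5 nM rapamycin and DMSO.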
# p53null 39C tox: p53 null cell cytotoxicity, nonpermissive temperature; AID 904; Potency, µM (titrated, usually from 46.1 µM), inactives show at the top dose activity, negative = cell killing, hits mostly cytotoxic; hit rate 0.97% among 55,000; H1299 p53-null (neo) cells, 39C, ATPlite viability, 24 h;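 further: 0% = DMSO only and -100% = full killing by 100 µM tamoxifen; nearly all actives have a fitted effect of over 50% in size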
#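 Cells seeded at 600/well, 37C overnight. Compound added (up to 46 uM), plates shifted to 39C for 24 hr. ATPlite added, luminescence read after 20 min at room temperature.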
# p53null 32C kill: kills p53 null cells at the permissive temperature; AID 903; Potency, µM (top dose mostly 46.1 µM), without a hit: at the top dose activity change, negative = cytotoxicity, usual class: cytotoxic; hit rate 0.62% among 55,000; H1299-neo p53 null cells, ATP luminescence, 24 h, 32C;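 further: 0% = DMSO only and -100% = full killing by 100 µM tamoxifen; nearly all actives have a fitted effect of over 55% in size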
#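 Luminescent ATP readout gave cell viability of p53-null H1299-neo cells after a 24 h compound exposure at the permissive 32C. Titrations ran up to 46 uM, and AC50s were fitted with the standard Hill equation.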
# Active calls of the source: *; i = inactive; ? = inconclusive; . = no result shown. Rows were chosen to be rich in hits. Some 3% of all compounds tested hit in one or more screens of this group. Unless noted, the call rests on the fitted dose curve; in most records, active means well fitted curve in the direction sought with a large enough effect; inconclusive means small, poorly fitted or top-dose-only effect, or another doubt; inactive means no such curve, though single readings can be large; an effect the other way counts as inactive or inconclusive. Unless noted, on the % scale 0 is the no-effect control and ±100 the full control effect; potency means the concentration at half of the fitted maximal effect.
SMILES,PMP22 txn prim,S16 viability,OvCa metastasis,mTORC1 inh,p53null 39C tox,p53null 32C kill
O=S1(=O)N=C(Nc2nc3c(s2)CCCC3)c2ccccc21,.,.,.,.,5.6µM*,11µM*
CCN1CCOC(=O)C1CC(=O)Nc1ccccc1C(F)(F)F (centres undefined),?,-3%,i,?,.,.
c1cc(N[C@@H]2CCNC2)nc(-c2cnc3ccc(-c4cn[nH]c4)cn23)c1,.,.,3%,.,.,.
O=C(CC(c1ccccc1)c1cc(Br)ccc1O)NCC1(c2ccccc2)CCCC1 (centres undefined),.,.,?,-13%,16µM*,?
Cc1nc(NC(=O)N2CCC[C@@H]2C(N)=O)sc1-c1ccnc(C(C)(C)C(F)(F)F)c1,.,.,-11%,.,.,.
O=C(NCc1ccccc1)c1nc(S(=O)(=O)Cc2ccccc2)ncc1Cl,6.5µM*,8.9µM*,?,16µM*,86%,-14%
CC(C)C[C@H](NC(=O)[C@@H](NC(=O)c1cccc(-c2ccccc2)n1)[C@@H](C)O)B(O)O,.,.,-19%,.,.,.
Cc1cccc2c1-c1sc(C(=O)Nc3ccccc3C(N)=O)cc1CO2,?,?,-7%,-1%,?,16µM*
O=C(NOCC1CC1)c1ccc(F)c(F)c1Nc1ccc(I)cc1Cl,.,.,23%,.,.,.
COc1ccc(S(=O)(=O)Nc2ccc3oc4c(c3c2)CCCC4)cc1,-19%,1%,-21%,?,22µM*,42%
CCOc1ccc(NC(=O)Cn2c(=O)n(CCCCCC(=O)NCc3ccccc3)c(=O)c3sccc32)cc1,?,20µM*,6%,?,-20%,-13%
CCn1cnc2cc(NC(=O)c3ccco3)ccc21,.,.,.,.,13µM*,10µM*
CC(=O)Nc1cccc(-n2c(=O)n(C3CC3)c(=O)c3c(Nc4ccc(I)cc4F)n(C)c(=O)c(C)c32)c1,.,.,11%,.,.,.
CN1CCc2c(c3ccccc3n2Cc2ccc(C(=O)NO)cc2)C1,.,.,-10%,.,.,.
Cc1ccc(O)c(C(CC(=O)NCC2(c3ccccc3)CCCC2)c2ccccc2)c1 (centres undefined),?,?,?,18µM*,?,?
Cn1cnc2c(F)c(Nc3ccc(Br)cc3F)c(C(=O)NOCCO)cc21,.,.,8%,.,.,.
N=C1SC(=Cc2ccc(-c3ccc4c(c3)C(=O)NC4=O)o2)C(=O)N1c1ccc(Br)cc1,.,.,-17%,.,.,.
Cc1cc(OCCCn2c(CCNC(=O)C3CCCCC3)nc3ccccc32)ccc1Cl,?,?,?,1%,25µM*,?
COc1ccc(CNC(=O)c2cc3c(-c4ccc(Cl)cc4)nn(C)c3s2)cc1,-5%,11%,-26%,-13%,-7%,9%
Cc1cc(Nc2cccc(C(F)(F)F)c2)nc2ccc(NC(=O)c3cccnc3)cc12,?,?,11µM*,?,?,28µM*
O=C(CSc1nnc(-c2ccccc2F)o1)Nc1ccccc1Cl,9%,-17%,i,-3%,7.9µM*,-21%
CC(C)c1ccc(Nc2c(-c3ccccn3)nc3ccccn23)cc1,14µM*,8.9µM*,?,-19%,?,59%
COc1ccc(C(=O)Nc2c(C(=O)c3ccc(F)cc3)oc3ccccc23)cc1,10µM*,-1%,i,1%,?,2%
Cc1nnc(N2CCC(C(=O)N3CCCCC3)CC2)c2nn(-c3ccccc3)c(C)c12,5%,-16%,-9%,-8%,12%,8%
O=C(NCc1ccccc1)c1csc(Nc2ccncn2)n1,.,.,20%,.,.,.
SMILES,PMP22 txn prim,S16 viability,OvCa metastasis,mTORC1 inh,p53null 39C tox,p53null 32C kill
O=C(NCCc1ccccc1)c1ccc2c(c1)nc1n2CCOC1,-3%,2%,-5%,-19%,10µM*,7.9µM*
COc1cccc(-n2c(SCC(=O)Nc3cccc(Cl)c3)nc3c(oc4ccccc43)c2=O)c1,-12%,-11%,76%,1%,12%,-4%
COc1ccc(N2C(=O)CSC23C(=O)N(Cc2cccc(C(F)(F)F)c2)c2ccccc23)cc1 (centres undefined),?,-20%,-14%,-5%,59%,17%
COc1ccc(/C=C(\C#N)c2nc(-c3cc4c(ccc5ccccc54)oc3=O)cs2)cc1O,8.9µM*,?,-3%,4%,6%,-4%
O=C(Nc1ccccc1F)c1nc(S(=O)(=O)Cc2ccccc2F)ncc1Cl,?,6.3µM*,3.2µM*,1.2µM*,?,-11%
CCOc1ccc(-c2cn3c(n2)sc2cc(C(=O)NCCCN(CC)CC)ccc23)cc1,4.5µM*,10µM*,?,-4%,4%,-3%
Cc1ccc(Cl)cc1NC(=O)c1cc(-c2ccc3c(c2)OCCO3)on1,-14%,0%,36%,-18%,?,?
CCCCn1c2ccc(F)cc2c2nnc(SCCN(CC)CC)nc21,15µM*,-7%,-16%,?,-22%,-6%
O=C(CSc1nc2c(oc3ccccc32)c(=O)[nH]1)Nc1cccc(Cl)c1,?,-8%,i,3%,10µM*,10µM*
O=S(=O)(Nc1cccc(Cl)c1)c1ccc2[nH]c3c(c2c1)CCCCCC3,?,?,0%,-18%,?,10µM*
O=C1c2ccccc2-[n+]2ccc3c([nH]c4ccccc43)c21,.,.,2.3µM*,.,.,.
CCCCNC(=O)c1ccc(-c2nc(CS(=O)(=O)c3ccc(C)cc3)c(C)o2)cc1,?,-3%,0%,-6%,-16%,12%
CCOc1ccc(-c2cn3c(n2)sc2cc(C(=O)NCCCN4CCCCCC4)ccc23)cc1,?,?,?,3%,-5%,10%
COc1ccc(C(=O)Nc2ccc3c(c2)OCCO3)cc1,.,.,.,.,11µM*,11µM*
COc1cc2nc(Nc3cccc(C)c3)nc(N)c2cc1OC,?,-27%,?,?,?,?
Cc1c(CN2CCN(S(C)(=O)=O)CC2)sc2c(N3CCOCC3)nc(-c3cnc(N)nc3)nc12,.,.,-2%,.,.,.
Cc1ccc(C2=CC(c3ccccc3C)n3c(nc4ccccc43)N2)cc1 (centres undefined),?,?,8%,-7%,?,1.3µM*
Nc1nccc(Oc2ccc(NC(=O)c3c[nH]cc(-c4ccc(F)cc4)c3=O)cc2F)c1Cl,.,.,-14%,.,.,.
